Measured values taken from the supplement of paper PMC10981050.
Where “and” joins values, the source holds several entries; their conditions need not be identical. Equal entries are not always repeated. Structures can show the parent of a compound that is named as a salt.

Columns and labels:
Assay in all cases: cell viability relative to vehicle control; higher = less cytotoxic
Settings in all cases: 10 µM
K562 = system: K562
Summary of the method: (§1)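 Each screen used CRISPR-edited mutant and wild-type clones from four leukaemia lines. Compounds were acoustically dispensed at a single 10 µM dose, and CellTiter-Glo luminescence was read after 48 h with the supernatant first removed. Viability was analysed in Genedata Screener and given as percent of the on-plate vehicle control.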

MARIMO = system: MARIMO
Summary of the method: as §1

MOLM14 = system: MOLM14
Summary of the method: as §1

OCI-AML2 = system: OCI-AML2
Summary of the method: as §1

Structure (SMILES) | cell viability (K562; SRSF2 genotype: SRSF2 P95H/wt) | cell viability (K562; SRSF2 genotype: SRSF2 wt/wt) | cell viability (MARIMO; SRSF2 genotype: SRSF2 P95H/wt) | cell viability (MARIMO; SRSF2 genotype: SRSF2 wt/wt) | cell viability (MOLM14; SRSF2 genotype: SRSF2 P95H/wt) | cell viability (MOLM14; SRSF2 genotype: SRSF2 wt/wt) | cell viability (OCI-AML2; SRSF2 genotype: P95H/wt) | cell viability (OCI-AML2; SRSF2 genotype: wt/wt)
Clc1ccc(C(Cn2ccnc2)OCc2ccsc2Cl)c(Cl)c1 (centres undefined) [Tioconazole] | 69.5% and 76.7% | 71.6% | 69.7% | 71.2% | 62.4% | 69.5% | 59.9% | 63.1%
CN1CCN(C(=O)C=Cc2ccc([N+](=O)[O-])o2)CC1 | 43.9% and 54.3% | 65.3% | 65% | 72.4% | 40.7% | 35.7% | 24.7% | 42.6%
Cc1c(C)c2c(c(C)c1OC(=O)CCC(=O)OCCOCCOCCO)CCC(C)(CCCC(C)CCCC(C)CCCC(C)C)O2 (centres undefined) [Tocofersolan] | 78.2% and 80.7% | 92.4% | 80.3% | 63.5% | 87.2% | 97.2% | 59.5% | 77.4%
CC(=O)NC(CC(C)C)C(=O)O (centres undefined) [Acetylleucine] | 91.4% and 98.5% | 97% | 103% | 93.4% | 101% | 94.8% | 92.2% | 95.4%
O=c1ncn2nc(Sc3ccc(F)cc3F)ccc2c1-c1c(Cl)cccc1Cl | 84.8% and 86.8% | 83.6% | 77.9% | 84% | 82.1% | 92.9% | 64.1% | 68.6%
CN(C)CC(c1ccc(O)cc1)C1(O)CCCCC1 (centres undefined) [Desvenlafaxine] | 96.7% and 97.5% | 101% | 102% | 102% | 98.1% | 100% | 100% | 99.3%
COc1ccccc1OCCNCC(O)COc1cccc2[nH]c3ccccc3c12 (centres undefined) [Carvedilol] | 51.6% and 66.2% | 52.8% | 53% | 56.8% | 53.6% | 56.4% | 56.1% | 56.2%
O=C(O)c1cc2cccc([N+](=O)[O-])c2[nH]1 | 103% and 105% | 103% | 98.9% | 107% | 106% | 101% | 111% | 111%
CCCOc1ccc2c(c1)CC[C@@H]1[C@@H]2CC[C@]2(C)[C@@H](OC)CC[C@@H]12 [Promestriene] | 86.2% and 89.4% | 94.1% | 76.6% | 89.8% | 83.1% | 97.2% | 59.6% | 66.2%
CCCCCCCCCCCCCCCCCC(=O)O [Stearic acid] | 107% and 111% | 107% | 107% | 109% | 105% | 108% | 96.4% | 103%
CC(C)n1c(/C=C/C(O)CC(O)CC(=O)O)c(-c2ccc(F)cc2)c2ccccc21 (centres undefined) [Fluvastatin sodium (Lescol)] | 80.8% and 90.5% | 69.6% | 45.5% | 46.6% | 77.7% | 89.3% | 36.8% | 46.5%
COc1cc(Br)c(Nc2nc(-c3c(C)nc4ncccn34)cs2)c(Br)c1 | 20.6% and 23.8% | 24% | 14.7% | 19.2% | 16% | 10.7% | 2.76% | 8.07%
CC(C)(O)CC(=O)NCCn1ccc2ncnc(Nc3ccc(Oc4cccc(C(F)(F)F)c4)c(Cl)c3)c21 | 69.4% and 63.5% | 72.6% | 69.7% | 93.9% | 76.5% | 79.4% | 74.8% | 76.8%
CCCCc1oc2ccccc2c1C(=O)c1cc(I)c(OCCN(CC)CC)c(I)c1 [Amiodarone HCl] | 70.3% and 74.5% | 69.9% | 52.3% | 58.6% | 54.8% | 62.7% | 42.8% | 48.5%
Cc1cc(Nc2ccc(NC(=O)c3ccc(Nc4ccnc5ccccc45)cc3)cc2)nc(N)n1 | 1.14% and 0.97% | 2.69% | 0.48% | 0.36% | 0.33% | 0.25% | 0.22% | 0.27%
Cc1oncc1C(=O)Nc1ccc(C(F)(F)F)cc1 [Leflunomide] | 93.4% and 96.5% | 86.8% | 94.9% | 90.1% | 102% | 98.3% | 80.3% | 85.1%
Nc1nc2ccc(OC(F)(F)F)cc2s1 [Riluzole (Rilutek)] | 94.3% and 96.3% | 88.4% | 94% | 90.6% | 81.8% | 98.6% | 103% | 94.8%
CC1OC(OC2CCC3(C)C(CCC4(C)C3C=CC3=C5CC(C)(C)CCC5(CO)C(O)CC34C)C2(C)CO)C(O)C(OC2OC(CO)C(O)C(O)C2O)C1O (centres undefined) [Saikosaponin B2] | 93.5% and 88.7% | 86.8% | 91.5% | 106% | 96.3% | 95.1% | 93.9% | 100%
O=C(Nc1ccccc1)c1cc([N+](=O)[O-])ccc1Cl | 91.7% and 96.2% | 81.4% | 86.8% | 90.8% | 89.3% | 101% | 90.1% | 91.8%
CC12CCC(CC1=O)C2(C)C (stereo not drawn) [(+)-Camphor] | 94.2% and 102% | 101% | 96.2% | 99.9% | 99.3% | 99.8% | 103% | 92.2%
CC(C)C[C@@H]1NC(=O)[C@@H](C(C)C)NC(=O)[C@@H]2CCCN2C(=O)[C@@H](CC(=O)O)NC(=O)[C@@H](Cc2c[nH]c3ccccc23)NC1=O | 101% and 105% | 97% | 101% | 108% | 99% | 101% | 103% | 103%
O=c1cc(-c2ccc(O)cc2)oc2cc(O)cc(O)c12 [Apigenin] | 102% and 96.4% | 96% | 85.9% | 99.8% | 55.4% | 57.5% | 67.9% | 63.6%

Structure (SMILES) | cell viability (K562; SRSF2 genotype: SRSF2 P95H/wt) | cell viability (K562; SRSF2 genotype: SRSF2 wt/wt) | cell viability (MARIMO; SRSF2 genotype: SRSF2 P95H/wt) | cell viability (MARIMO; SRSF2 genotype: SRSF2 wt/wt) | cell viability (MOLM14; SRSF2 genotype: SRSF2 P95H/wt) | cell viability (MOLM14; SRSF2 genotype: SRSF2 wt/wt) | cell viability (OCI-AML2; SRSF2 genotype: P95H/wt) | cell viability (OCI-AML2; SRSF2 genotype: wt/wt)
Cn1nnc(-c2ccc(-c3ccc(N4C[C@H](CO)OC4=O)cc3F)cn2)n1 [Tedizolid] | 87.1% and 82.2% | 83.3% | 77.3% | 88.1% | 89.4% | 85.5% | 79.9% | 81.6%
COc1cc2ncnc(Nc3ccc(Cl)cc3F)c2cc1OC | 87.2% and 95.4% | 82.8% | 91.9% | 103% | 86.7% | 96.1% | 92.9% | 92.1%
Cc1ccc(Cl)cc1N(CC(=O)Nc1c(F)cccc1F)S(C)(=O)=O | 104% and 111% | 116% | 99.5% | 106% | 102% | 105% | 110% | 124%
CC(C)n1c(=O)n(C)c2cnc3cc(F)c(-c4ccc(OCCCN5CCCCC5)nc4)cc3c21 | 71.3% and 72.9% | 75.9% | 60% | 61% | 30.9% | 32% | 32.7% | 37%
Cc1ccnc(NS(=O)(=O)c2ccc(N)cc2)n1 [Sulfamerazine] | 99.9% and 106% | 101% | 105% | 104% | 99.7% | 107% | 107% | 89.9%
COc1cc(Nc2ncc(F)c(Nc3ccc4c(n3)NC(=O)C(C)(C)O4)n2)cc(OC)c1OC [R406(free base)] | 95% and 101% | 104% | 72.2% | 85.1% | 25.2% | 16% | 42.1% | 56.3%
Nc1ccc(S(=O)(=O)Nc2cncc(Cl)n2)cc1 [Sulfalozine sodium] | 101% and 97.3% | 104% | 103% | 111% | 92.7% | 102% | 107% | 88.8%
C=CC(=O)N[C@H]1CCOC[C@H]1Nc1ncc2cc(-c3c(Cl)c(OC)cc(OC)c3Cl)ccc2n1 | 78.2% and 81.3% | 80.2% | 85.8% | 90.5% | 78.8% | 79.8% | 66.8% | 72.7%
Cc1c[nH]c(C=C2C(=O)Nc3ccccc32)c1CCC(=O)O | 91.9% and 93.8% | 91.2% | 95.2% | 92.2% | 32.7% | 28% | 54.2% | 58.1%
Cc1ccc(-c2nn(C(C)(C)C)c3ncnc(N)c23)cc1 | 64.5% and 82.4% | 63.5% | 99.2% | 102% | 58.6% | 85.9% | 82% | 78.6%
Cc1ccc2nc(NCCN)c3ncc(C)n3c2c1 | 37.6% and 36.4% | 34.5% | 7.18% | 3% | 1.38% | 0.62% | 2.44% | 13%
C/C=C(/C)C(=O)OC(=O)/C(C)=C\C [Angelic anhydride] | 98.7% and 106% | 113% | 101% | 101% | 103% | 107% | 102% | 100%
COc1c(C)c2c(c(O)c1C/C=C(\C)CCC(=O)O)C(=O)OC2 [Mycophenolic acid] | 49.9% and 48.3% | 43.2% | 42.2% | 41.6% | 10.9% | 3.65% | 13.9% | 13%
O=C(O)C1=CO[C@@H](O[C@@H]2O[C@H](CO)[C@@H](O)[C@H](O)[C@H]2O)[C@H]2[C@@H]1C=C[C@]2(O)CO [Monotropein] | 110% and 104% | 107% | 101% | 106% | 104% | 104% | 90.7% | 103%
C[C@H]1[C@H](NC(=O)/C(=N\OC(C)(C)C(=O)O)c2csc(N)n2)C(=O)N1S(=O)(=O)O [Aztreonam (Azactam, Cayston)] | 106% and 99.5% | 109% | 96.8% | 112% | 103% | 108% | 98.4% | 104%
COc1ccc(Cl)cc1C(=O)NCCc1ccc(S(=O)(=O)NC(=O)NC2CCCCC2)cc1 [Glyburide (Glibenclamide)] | 107% and 98.6% | 110% | 106% | 120% | 108% | 103% | 98.8% | 104%
C[C@H]1O[C@@H](n2cc(F)c(=O)[nH]c2=O)[C@H](O)[C@@H]1O [Doxifluridine] | 102% and 95% | 92.1% | 100% | 104% | 96.5% | 105% | 97.3% | 99.7%
COc1cc(CCC(=O)CC(=O)CCc2ccc(O)c(OC)c2)ccc1O [Tetrahydrocurcumin] | 94.1% and 90.6% | 89.2% | 90.2% | 88.7% | 92.8% | 94.5% | 85.8% | 97.3%
NC(=O)c1ccc(N(C(N)=O)c2c(F)cccc2F)nc1-c1ccc(F)cc1F | 97.7% and 97.3% | 94.1% | 94% | 97.5% | 96.1% | 105% | 95.3% | 103%
O=C(NCCCNc1nc(Nc2cccc(CN3CCOCC3)c2)ncc1C1CC1)C1CCC1 | 74.5% and 95.7% | 84.8% | 69.5% | 74.1% | 8.31% | 6.65% | 17.8% | 21.4%
O=c1c(-c2ccc(O[C@@H]3O[C@H](CO)[C@@H](O)[C@H](O)[C@H]3O)cc2)coc2cc(O)cc(O)c12 [Sophoricoside] | 104% and 106% | 116% | 106% | 103% | 100% | 104% | 109% | 105%
